# In ChEMBL document CHEMBL3988442, “University of Dundee, Small-Polar-MMV Screening Library” (2021):
# About 1,000 (1.4%) of roughly 69,000 compounds showed an effect of 50% or more. The sample as a whole holds a higher share of strong results than the screen did.
# System: Leishmania donovani
# Test: Leishmania intramacrophage assay
# Assay type: functional, organism-based
# Parameters: scale not given: in the data most compounds retested in dose-response had high values
compound,measurement,setting,value
O=C(Nc1cccc(CN2CCOC2=O)c1)N1CCCC1,Percent Effect,"30.3 µM, […]",-5.143%
Cc1noc(C)c1C(=O)N(C)Cc1nc(-c2ccccn2)no1,Percent Effect,"30 µM, 30.03 µM",21.79%
Cc1noc(C(C)C)c1C(=O)NCCN1CCCCCC1=O,Percent Effect,"30 µM, 30.03 µM",20.26%
O=C1CCC(C(=O)NCCOc2cccc(Cl)c2Cl)CN1 (stereo not given),Percent Effect,"30.3 µM, […]",18.68%
CN(C)[C@H]1CCCCN(C(=O)c2cccc(N3CCS(=O)(=O)CC3)c2)C1,Percent Effect,"30.3 µM, […]",-11.54%
CN(C)[C@H]1CCCCN(C(=O)c2cccc(-c3cccc(F)c3)c2)C1,Percent Effect,"30.3 µM, […]",60.02%
CN(C)C1CCCN(C(=O)c2cccc(-c3ncc[nH]3)c2)CC1 (stereo not given),Percent Effect,"30.3 µM, […]",21.12%
Cc1ncc(CNC(CCO)C2CCCCC2)s1 (stereo not given),Percent Effect,"30.3 µM, […]",-3.67%
Cc1nc(CN2C(=O)C[C@@H]3[C@@H]2CCN3S(C)(=O)=O)cs1,Percent Effect,"30.3 µM, […]",-12.74%
Cc1nnc([C@@H]2C[C@H]3CN(C(=O)C4CC4)C[C@H]3O2)[nH]1,Percent Effect,"30.3 µM, […]",15.1%
Cc1cccc(C(C(=O)NC(C)(C)CN2CCCC2)N(C)C)c1 (stereo not given),Percent Effect,"30.3 µM, […]",64.22%
Cc1ccc(C(C(=O)NC(C)(C)CN2CCCC2)N(C)C)cc1 (stereo not given),Percent Effect,"30.3 µM, […]",-34.55%
Cc1cccc(C(C(=O)NC(C)(C)CN2CCOCC2)N(C)C)c1 (stereo not given),Percent Effect,"30.3 µM, […]",-45.9%
CCN(Cc1ccc2c(c1)OCO2)C(=O)NC(C)Cn1cccn1 (stereo not given),Percent Effect,"30 µM, 30.03 µM",-8.819%
O=C1CCC(c2ccccc2)=NN1CN1CCCCCC1,Percent Effect,"30.3 µM, […]",54.14%
O=C1CCC(c2ccc(Cl)cc2)=NN1CN1CCCCCC1,Percent Effect,"30.3 µM, […]",-2.466%
O=C1CCC(c2ccc(Cl)cc2)=NN1CN1CCSCC1,Percent Effect,"30.3 µM, […]",35.07%
Cc1cc2ccccc2n1CCC(=O)NCCCc1nnc(N)s1,Percent Effect,"30.3 µM, […]",18.88%
Cc1cc(C(F)F)nn1C(C)C(=O)NCc1ncc[nH]1 (stereo not given),Percent Effect,"30.3 µM, […]",43.47%
Cc1nn(C)c(C)c1CN1CCCC(c2ccc(C(=O)O)cc2)C1 (stereo not given),Percent Effect,"30.3 µM, […]",20.41%
CCn1nc(C)c(CN2CCC(c3ccc(C(=O)O)cc3)C2)c1C (stereo not given),Percent Effect,"30.3 µM, […]",54.96%
CCn1nc(C)c(CN2CCCC(c3ccc(C(=O)O)cc3)C2)c1C (stereo not given),Percent Effect,"30.3 µM, […]",17.25%
CCS(=O)(=O)CCN(C)Cc1cc(C)ccc1OC,Percent Effect,"30.3 µM, […]",6.115%
CC(=O)NCC(=O)N1CCN(CCN(C)C)c2ncccc2C1.O=C(O)C(F)(F)F.O=C(O)C(F)(F)F,Percent Effect,"30.3 µM, […]",27.08%
COCC(=O)NC[C@@]1(COc2cccnc2)C[C@@H](O)[C@@H](O)C1.Cl,Percent Effect,"30.3 µM, […]",-3.857%
COC(=O)c1cccc(S(=O)(=O)NC(=O)COC2CCCC2)c1,Percent Effect,30 µM,-0.3864%
Clc1ccc(CN2CCN(Cn3nccc3-c3cccnc3)CC2)s1,Percent Effect,"30.3 µM, […]",56.59%
c1cncc(-c2ccnn2CN2CCC3(CC2)OCCO3)c1,Percent Effect,"30.3 µM, […]",24.88%
CC(C)(C)CCN1CCN(Cn2nccc2-c2cccnc2)CC1,Percent Effect,"30.3 µM, […]",14.91%
CC(C)(C)C(=O)N1CCN(Cn2nccc2-c2cccnc2)CC1,Percent Effect,"30.3 µM, […]",7.096%
c1cncc(-c2ccnn2CN2CCOCC2)c1,Percent Effect,"30.3 µM, […]",-9.601%
c1cnc(N2CCN(Cn3nccc3-c3cccnc3)CC2)nc1,Percent Effect,"30.3 µM, […]",61.02%
COc1ccc(CC2CN(C(=O)c3ocnc3C)CCO2)cc1 (stereo not given),Percent Effect,"30.3 µM, […]",-6.657%
N#Cc1ccccc1C(=O)N1C[C@H](CO)C[C@H](CN2CCCC2)C1,Percent Effect,"30 µM, 30.03 µM",18.98%
Cc1nc2ccnn2c(C)c1CCC(=O)N1CCN(CCO)CC1,Percent Effect,30 µM,14.29%
CC(=O)N1CCCC(c2ccc(Cc3ccccc3)cn2)C1 (stereo not given),Percent Effect,"30.3 µM, […]",-26.06%
Cc1nc(CN2CCO[C@H]3CN(C(=O)c4cscn4)C[C@H]32)cs1,Percent Effect,"30.3 µM, […]",38.15%
Cc1ccsc1CN1CCc2nc3ccsc3c(=O)n2CC1.Cl,Percent Effect,"30.3 µM, […]",14.2%
COc1ccc2[nH]c3c(c2c1)CN(c1cc(NCCO)nc(N)n1)CC3,Percent Effect,"30.3 µM, […]",13.82%
CC(C)Cc1ncc2c(n1)CN(c1cc(NCCO)nc(N)n1)C2,Percent Effect,"30.3 µM, […]",22.17%
Nc1nc(NCCO)cc(N2CCc3c([nH]c4ccccc34)C2)n1,Percent Effect,"30.3 µM, […]",50.32%
CC(=O)N1CCO[C@@H]2CN(Cc3ccccc3F)C[C@@H]2C1.O=C(O)C(F)(F)F,Percent Effect,"30.3 µM, […]",6.292%
O=C(NCc1cccs1)C1CNCC12CCOCC2.O=C(O)C(F)(F)F (stereo not given),Percent Effect,"30.3 µM, […]",12.59%
CC(C)CN1CCC(NC(=O)N(C)Cc2csc3ccccc23)CC1,Percent Effect,"30.3 µM, […]",39.03%
CCN1CCC(NC(=O)N(C)Cc2csc3ccccc23)CC1,Percent Effect,"30.3 µM, […]",82.94%
CN(Cc1csc2ccccc12)C(=O)NC1CCS(=O)(=O)C1 (stereo not given),Percent Effect,"30.3 µM, […]",11.38%
COc1ccc(CCC(=O)Nc2cccnc2N2CCCC2)cc1Br,Percent Effect,"30 µM, 30.03 µM",33.61%
Cc1ccc(CNC(=O)CN2CCOC(Cn3cncn3)C2)s1 (stereo not given),Percent Effect,30 µM,21.75%
Cc1nc(Nc2nnc(C)s2)cc(C2CCCN2c2ccncn2)n1 (stereo not given),Percent Effect,"30.3 µM, […]",-2.613%
CCC(NC(=O)C(C)(C)C)c1ccccc1C (stereo not given),Percent Effect,"30.3 µM, […]",-8.319%
